Several values for one entry are separate records, joined by “and”; a condition that tells them apart may be missing. Identical values can stand only once. Inconclusive results are not listed. A number with no mark means an inactive call. Activity calls are given as the source filed them. The call rests on the fitted dose curve; in most records, active means well fitted inhibition curve with a large enough effect; inconclusive means small, poorly fitted or top-dose-only effect; inactive means no such curve, though single readings can be large or run the other way.

This assay in a line: qHTS for Inhibitos of Bacillus subtilis Sfp phosphopantetheinyl transferase (PPTase): Chemistry Optimization Followup in B. Subtilis 168. The following applies: B. subtilis 168 growth, BacTiter-Glo luminescence, 5 h; series mostly up to 114 µM; activity change, negative = inhibition: at the top concentration. From the text: Phosphopantetheinyl transfer is a process essential to cellular viability and maintenance. Cell-permeable and stable compounds acting as PPTase inhibitors are anticipated to be antimicrobial agents in organisms with complimenting genotypes. […] This experiment evaluated a series of test compounds for antimicrobial activity with B. subtilis 168 (genotype: acpS+ and sfp-), a strain that contains a frameshift mutation in the sfp locus and thus requires a functional AcpS gene product for viability. [Mootz HD, 2001] This strain is expected to be sensitized to cell-permeable AcpS inhibitors, and insensitive to Sfp inhibitors. NIH Chemical Genomics Center [NCGC] NIH Molecular Libraries Probe Centers Network [MLPCN] MLPCN Grant: MH083266-01 Assay Submitter (PI): Michael Burkart, University of California, San Diego
Innoculum preparation. Bacillus subtilis 168 is maintained on lysogeny broth (LB) solidified by the addition of 1.5% w/v agar. Single colonies were used to LB medium (2 mL) and shaken overnight at 30 masculineC. In the morning, this culture (100 ul) was used to seed a fresh LB medium (10 mL) and was shaken at 30 masculineC until the culture OD600 reached 0.5. This culture was diluted 1:100 in fresh LB medium to provide the inoculum below. Bacterial susceptibility. LB medium (2 uL) is dispensed into wells of a sterile white 1536-well plate. Test compounds (23 nL) prepared as serial dilutions in DMSO are added to the plate by pintool transfer. Innoculum (2 uL) is added, the plates are covered with a vented Kalypsys assay lid and incubated at 30 masculineC. After 5 h, Bac-Titer Glo (4 uL; Promega Corp, Madison, WI) is added to the plates. They are incubated 10 minutes at room temperature and then the luminescence detected in a ViewLux multimodal plate reader.
(In general: qHTS replaces the single test concentration by a dilution series.)
Turning to `CN(C)c1ccc2nc(NC(=S)N3CCN(c4cccc(C(F)(F)F)c4)CC3)sc2c1`, the Potency is 5.91 µM (active). Turning to `Cc1cc(C)nc(NC(=S)N2CCN(c3ccncc3)CC2)c1`, the “activity change, negative = inhibition” value was -18.6%. Consider `FC(F)(F)c1cccc(N2CCN(C(=S)Nc3ccncc3)CC2)c1`, for which the Potency was 41.8 µM (active).

With `COc1ccnc(NC(=S)N2CCN(c3cccc(Cl)c3Cl)CC2)c1`, the Potency was 9.37 µM (active).

`Cc1cc(C)nc(NC(=C(C#N)C#N)N2CCN(c3cccc(C(F)(F)F)c3)CC2)c1`: the Potency was 37.3 µM (active).

In the case of `COc1cccc(NC(=S)N2CCN(c3cc(Cl)cc(Cl)c3)CC2)n1`, the “activity change, negative = inhibition” value is -1.53%.

With `Cc1cc(C)nc(NC(=S)N2CCN(c3cncs3)CC2)c1`, the Potency is 46.9 µM (active). Same read-out and setting: then `Cc1ccnc(NC(=S)NC2CN(c3cccc(C(F)(F)F)c3)C2)c1`, with 46.9 µM (active); and `Cc1ccnc(NC(=S)N2CCN(c3cccc(C(F)(F)F)n3)CC2)c1`, with 16.7 µM (active). As to `COc1ccc(NC(=S)N2CCN(c3cccc(C(F)(F)F)c3)CC2)nc1`, the “activity change, negative = inhibition” value is -22%. Consider `Cc1ccnc(NC(=S)N2CCN(c3cccc(C(F)(F)F)c3)CC2)c1`, for which the Potency was 41.8 µM (active) and 14.8 µM (active) and 16.7 µM (active). For the molecule `Cc1ccnc(NC(=S)NC2CCN(c3cccc(C(F)(F)F)c3)CC2)c1`, the Potency is 46.9 µM (active).

As to `FC(F)(F)c1cccc(N2CCN(C(=S)Nc3ccccn3)CC2)c1`, the Potency was 46.9 µM (active). As for `Cc1cc(C)nc(NC(=S)N2CCN(c3ccc(C(F)(F)F)cc3[N+](=O)[O-])CC2)c1`, the Potency is 41.8 µM (active).

As to `COc1ccnc(NC(=S)N2CCN(c3ccc(Cl)cc3Cl)CC2)c1`, the Potency was 13.2 µM (active).

Take `Cc1cc(C)nc(NC(=S)N2CCN(c3ccc(Cl)cc3Cl)CC2)c1`: the Potency is 23.5 µM (active). Turning to `Cc1cc(C)nc(NC(=S)N2CCN(c3ccc([N+](=O)[O-])cc3Cl)CC2)c1`, the Potency is 9.37 µM (active).

Turning to `Cc1ccnc(NC(=S)N2CCC(Nc3cccc(C(F)(F)F)c3)CC2)c1`, the Potency is 37.3 µM (active). As for `S=C(Nc1cc(Cl)ccn1)N1CCN(c2cc(Cl)cc(Cl)c2)CC1`, the Potency was 13.2 µM (active). With `Cc1cc(C)nc(NC(=S)N2CCN(c3ccc(Cl)cc3C(F)(F)F)CC2)c1`, the Potency was 9.37 µM (active). Consider `FC(F)(F)c1ccc(N2CCN(C(=S)Nc3ccccn3)CC2)cc1`, for which the Potency is 21 µM (active).

For the molecule `Cc1ccnc(NC(=S)N2CCN(c3ccc(Cl)cc3Cl)CC2)c1`, the Potency is 16.7 µM (active). As to `Cc1ccnc(NC(=S)N2CCN(c3cc(C(F)(F)F)cc(C(F)(F)F)c3)CC2)c1`, the Potency is 13.2 µM (active).

As to `FC(F)(F)c1cccc(N2CCN(C(=S)Nc3ncnc4ccccc34)CC2)c1`, the Potency is 6.63 µM (active).

The values above are taken from PubChem BioAssay AID540352 (National Center for Advancing Translational Sciences (NCATS), 2011).
